Reference: PubChem BioAssay (NCI)
This is part of a sample that, as a whole, favours compounds with a hit. Of some 83,000 tested, about 20% had one in any assay.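 Cells were grown in 96-well plates and exposed to the test compound at a single concentration for 48 hours; results are reported as percent growth, with values below 10 considered active.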 Active and inactive are the calls of the source.

Experiments:
Experiment in all cases: NCI-60 one-dose screen, 48 h (100 = growth as untreated, 0 = no growth, -100 = all killed)
Details in all cases: 10 µM unless noted
RPMI-8226 leukemia = tested on: RPMI-8226 leukemia
OVCAR-8 ovarian = tested on: OVCAR-8 ovarian
OVCAR-5 ovarian = tested on: OVCAR-5 ovarian
OVCAR-4 ovarian = tested on: OVCAR-4 ovarian
SK-OV-3 ovarian = tested on: SK-OV-3 ovarian
IGROV1 ovarian = tested on: IGROV1 ovarian
OVCAR-3 ovarian = tested on: OVCAR-3 ovarian
HS 578T breast = tested on: HS 578T breast
NCI/ADR-RES ovarian = tested on: NCI/ADR-RES ovarian
T-47D breast = tested on: T-47D breast

Measured: growth

CCCc1nn(C)c2c(=O)[nH]c(-c3cc(S(=O)(=O)N4CCN(C)CC4)ccc3OCC)nc12
inactive: RPMI-8226 leukemia 101% | OVCAR-8 ovarian 109% | OVCAR-5 ovarian 95.6% | OVCAR-4 ovarian 111% | SK-OV-3 ovarian 100% | IGROV1 ovarian 112% | OVCAR-3 ovarian 111% | HS 578T breast 104% | NCI/ADR-RES ovarian 90.2% | T-47D breast 98.4%

C=C(C)[C@H]1CC/C(C)=C/CC[C@]2(C)O[C@H]2CC/C(COC(C)=O)=C\C1=O
inactive: OVCAR-8 ovarian 107% | OVCAR-5 ovarian 98.7% | OVCAR-4 ovarian 123% | SK-OV-3 ovarian 111% | IGROV1 ovarian 74.4% | OVCAR-3 ovarian 164% | HS 578T breast 119% | NCI/ADR-RES ovarian 102% | T-47D breast 95.1%
active: RPMI-8226 leukemia -80.2%

O=C(Nc1ccc(OCc2nnc(-c3ccccc3)o2)c(F)c1)Nc1ccc(Cl)c(C(F)(F)F)c1
active: RPMI-8226 leukemia -21%
inactive: OVCAR-8 ovarian 24.5% | OVCAR-5 ovarian 64.5% | OVCAR-4 ovarian 26.8% | SK-OV-3 ovarian 52.4% | IGROV1 ovarian 36.3% | OVCAR-3 ovarian 15.4% | HS 578T breast 35.6% | NCI/ADR-RES ovarian 17.8% | T-47D breast 14.9%

Clc1cccc(Cc2cn3cc(-c4ccccc4)nc3s2)c1
inactive: RPMI-8226 leukemia 41.3% | OVCAR-8 ovarian 53.4% | OVCAR-5 ovarian 34.1% | OVCAR-4 ovarian 46.8% | SK-OV-3 ovarian 93.8% | IGROV1 ovarian 64.8% | OVCAR-3 ovarian 73.6% | HS 578T breast 76.8% | NCI/ADR-RES ovarian 60.2% | T-47D breast 11.5%

O=C(CCc1nnc(Cn2ccnc2)o1)c1nc2ccccc2[nH]1
inactive: RPMI-8226 leukemia 117% | OVCAR-8 ovarian 105% | OVCAR-5 ovarian 103% | OVCAR-4 ovarian 107% | SK-OV-3 ovarian 108% | IGROV1 ovarian 106% | OVCAR-3 ovarian 118% | HS 578T breast 112% | NCI/ADR-RES ovarian 99.8% | T-47D breast 102%

C=CCCCCCCCCC(=O)[O][Sn]([CH2]CCC)([CH2]CCC)[CH2]CCC
active: RPMI-8226 leukemia -27.3% | OVCAR-8 ovarian -74.2% | OVCAR-5 ovarian -89.4% | OVCAR-4 ovarian -96.7% | SK-OV-3 ovarian -98.8% | IGROV1 ovarian -72.9% | OVCAR-3 ovarian -97.9% | HS 578T breast -46.4% | NCI/ADR-RES ovarian -90.3% | T-47D breast -71.5%

O=C1NCC(Nc2ccc(Br)cc2Cl)C(=O)N1 (centres undefined)
inactive: RPMI-8226 leukemia 110% | OVCAR-8 ovarian 130% | OVCAR-5 ovarian 100% | OVCAR-4 ovarian 111% | SK-OV-3 ovarian 105% | IGROV1 ovarian 108% | OVCAR-3 ovarian 114% | HS 578T breast 105% | NCI/ADR-RES ovarian 107% | T-47D breast 99.6%

O=C(CCc1nnc(Cn2cncn2)o1)c1nc2ccccc2[nH]1
inactive: RPMI-8226 leukemia 108% | OVCAR-8 ovarian 107% | OVCAR-5 ovarian 107% | OVCAR-4 ovarian 111% | SK-OV-3 ovarian 116% | IGROV1 ovarian 118% | OVCAR-3 ovarian 122% | HS 578T breast 127% | NCI/ADR-RES ovarian 105% | T-47D breast 108%

Cn1cc(-c2nc(-c3c[nH]c4ncc(F)cc34)cs2)c2cccnc21
inactive: RPMI-8226 leukemia 100% | OVCAR-8 ovarian 105% | OVCAR-5 ovarian 93.4% | OVCAR-4 ovarian 82.2% | SK-OV-3 ovarian 109% | IGROV1 ovarian 108% | OVCAR-3 ovarian 117% | NCI/ADR-RES ovarian 100% | T-47D breast 59.9%

COc1cc(OC)c2sc(-c3ccc(-n4cncc4-c4ccc(N)cc4)cc3)nc2c1
inactive: RPMI-8226 leukemia 64% | OVCAR-8 ovarian 77.4% | OVCAR-5 ovarian 100% | OVCAR-4 ovarian 63.1% | SK-OV-3 ovarian 120% | IGROV1 ovarian 104% | OVCAR-3 ovarian 77.6% | HS 578T breast 103% | T-47D breast 60.6%

NC(N)=NC(N)=NCCCc1ccccc1
inactive: RPMI-8226 leukemia 62.6% [100 µM] | OVCAR-8 ovarian 71.1% [100 µM] | OVCAR-5 ovarian 76.3% [100 µM] | OVCAR-4 ovarian 70% [100 µM] | SK-OV-3 ovarian 67.7% [100 µM] | IGROV1 ovarian 53.1% [100 µM] | OVCAR-3 ovarian 56.9% [100 µM] | NCI/ADR-RES ovarian 81.2% [100 µM] | T-47D breast 53.7% [100 µM]

Cn1cc(-c2csc(-c3c[nH]c4ncccc34)n2)c2cc(Br)cnc21
active: OVCAR-4 ovarian -34.6% | SK-OV-3 ovarian 0.893%
inactive: RPMI-8226 leukemia 61.8% | OVCAR-8 ovarian 22.4% | OVCAR-5 ovarian 82.3% | IGROV1 ovarian 27.3% | OVCAR-3 ovarian 20.6% | NCI/ADR-RES ovarian 29.2% | T-47D breast 20.7%

NC(=O)N/N=C/c1ccc(Br)o1
inactive: RPMI-8226 leukemia 109% | OVCAR-8 ovarian 107% | OVCAR-5 ovarian 98.7% | OVCAR-4 ovarian 111% | SK-OV-3 ovarian 101% | IGROV1 ovarian 97.8% | OVCAR-3 ovarian 113% | HS 578T breast 109% | T-47D breast 91.4%

C=Cc1nn2c(CCC(=O)c3nc4ccccc4[nH]3)nnc2s1
inactive: RPMI-8226 leukemia 110% | OVCAR-8 ovarian 108% | OVCAR-5 ovarian 102% | OVCAR-4 ovarian 110% | SK-OV-3 ovarian 106% | IGROV1 ovarian 106% | OVCAR-3 ovarian 107% | NCI/ADR-RES ovarian 100% | T-47D breast 106%
